High-throughput results: PubChem, Sanford-Burnham Center for Chemical Genomics
An excerpt weighted towards active compounds, which were near 1.5% of everything screened.
GC-B act – GC-B (human) receptor activation; activation, % at 10 µM; HEK293-GC-B cells, CNP EC30, cGMP TR-FRET; 0% at EC30 CNP, 100% saturating CNP; P20594; hit rate 0.11% among 370,000; AID 1920062;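 active = activation at 10 µM reaching about 35% in either raw or pattern-adjusted values, limit read from the data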
NPR1 activator – GC-A (human) enzyme activation; hit rate 0.14% among 370,000; HEK293 GC-A cells, cGMP TR-FRET, EC30 ANP; 0% at EC30 ANP, 100% saturating ANP; activation, % at 10 µM; in the data active = activation above about 40%
Target sequence (P16066 whole entry, looked up): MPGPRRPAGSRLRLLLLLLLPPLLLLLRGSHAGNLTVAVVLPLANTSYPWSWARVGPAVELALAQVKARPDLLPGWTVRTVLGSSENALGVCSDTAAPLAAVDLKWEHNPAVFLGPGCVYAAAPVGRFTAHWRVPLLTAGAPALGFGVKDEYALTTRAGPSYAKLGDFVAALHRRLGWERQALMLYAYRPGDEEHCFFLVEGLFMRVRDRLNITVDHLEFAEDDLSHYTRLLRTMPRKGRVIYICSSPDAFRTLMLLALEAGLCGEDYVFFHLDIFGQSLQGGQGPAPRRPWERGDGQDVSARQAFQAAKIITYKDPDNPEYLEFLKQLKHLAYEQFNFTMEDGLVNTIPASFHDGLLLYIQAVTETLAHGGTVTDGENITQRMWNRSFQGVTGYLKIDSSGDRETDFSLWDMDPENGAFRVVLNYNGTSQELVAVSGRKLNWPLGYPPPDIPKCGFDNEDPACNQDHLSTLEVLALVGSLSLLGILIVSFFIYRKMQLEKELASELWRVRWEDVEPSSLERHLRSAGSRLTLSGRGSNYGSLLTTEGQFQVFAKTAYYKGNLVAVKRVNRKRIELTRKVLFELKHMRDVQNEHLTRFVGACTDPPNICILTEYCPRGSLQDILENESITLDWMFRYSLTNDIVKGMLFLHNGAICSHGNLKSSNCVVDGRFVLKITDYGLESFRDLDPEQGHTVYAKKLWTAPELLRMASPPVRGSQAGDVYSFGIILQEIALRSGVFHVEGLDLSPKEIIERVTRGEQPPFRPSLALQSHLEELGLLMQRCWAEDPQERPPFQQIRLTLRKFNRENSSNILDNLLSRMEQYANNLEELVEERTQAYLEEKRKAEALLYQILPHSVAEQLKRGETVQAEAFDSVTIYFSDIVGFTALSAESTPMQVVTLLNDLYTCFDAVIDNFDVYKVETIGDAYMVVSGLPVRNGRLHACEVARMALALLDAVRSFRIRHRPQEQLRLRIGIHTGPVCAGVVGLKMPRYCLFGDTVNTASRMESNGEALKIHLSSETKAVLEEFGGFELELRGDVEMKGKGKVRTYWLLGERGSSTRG
Neddylation inh – cullin neddylation inhibition. TR-FRET cullin neddylation, biochemical. inhibition, % at 25 µM. hit rate 0.58% among 360,000. AID 651699; in the data active = inhibition above about 36%
NadD block – blocks S. aureus nicotinate mononucleotide adenylyltransferase. inhibition, % at 20 µM. hit rate 0.78% among 360,000. purified NadD enzyme, colorimetric absorbance read-out; in the data active = inhibition above about 26%
Neddyl conf – cullin neddylation inhibition, confirmation; hit rate 13% among 1,800; TR-FRET cullin neddylation biochemical assay; shares compounds with Neddylation inh; calls only at 25 µM; in the data active = inhibition above about 40%;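 also: neddylation substrate is the cullin 1 ring ligase complex with SKP2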
Hits are given with their value; n = inactive; x = no result shown; + = active, no number; ! = not confirmed by another sample.

SMILES	GC-B act	NPR1 activator	Neddylation inh	NadD block	Neddyl conf
Cc1cc(=O)oc2c(C)c(OC3CCCCC3=O)ccc12 (configuration not stated)	n	n	43.6	n	+
COc1cc(C(=O)N/N=C/c2sc(N3CCOCC3)nc2-c2ccccc2)cc(OC)c1OC	n	n	52.1	n	n
COC(=O)c1ccc(-c2ccc(/C=N/NC(=O)CC3(C)OCCCO3)o2)cc1	n	n	41.0	n	n
CCOC(=O)c1ccccc1N=Cc1c(O)c2ccccc2oc1=O	n	n	40	n	n
CCCCC[n+]1ccn(-c2nc3ccccc3nc2[N-]S(=O)(=O)c2ccc(C)cc2)c1	n	n	43	n	n
O=C(O)Cn1nc2c3c(cccc3c1=O)-c1ccccc1-2	n	n	53.6	n	n
COc1cccc(/C=C/C(=O)OCC(=O)NCCC2=CCCCC2)c1OC	n	n	41	n	n
COc1ccc(COc2cc(-c3cccc(OC)c3)nc3ccc(NC(=O)c4ccc(OC)cc4)cc23)cc1	n	n	n	n	x
CCOC(=O)N1CCN(C(=O)CSCC(=O)Nc2nc(-c3ccc(Cl)s3)cs2)CC1	n	42	n	n	x
Nc1ccc(-c2cc3ccccc3c(=O)o2)cc1	n	n	46	n	n
COCCCNC(=O)C(C)N1c2cccc3cccc(c23)S1(=O)=O (configuration not stated)	n	n	42	n	n
Nc1[nH]c(C(=O)c2ccccc2)c(-c2ccc3ccccc3c2)c1C(=O)NCc1ccc(F)cc1	n	n	x	x	x
O=C(O)c1ccc(-c2cccc(Cl)c2)o1	n	n	n	n	x
CN(C)C(=O)c1c(-c2ccccc2)oc2ccc(O)cc12	n	n	44.9	n	n
COc1ccc(/C=c2\s/c(=C(/C#N)C(=O)NCc3ccco3)n(-c3ccccc3)c2=O)cc1	n	n	47.2	n	n
Cc1ccc2cc(C#N)c(N3CCN(C)CC3)nc2c1	n	n	n	n	x
Cc1ccc2nc(N3CCN(C)CC3)c(C#N)cc2c1	n	n	40.2	n	n
CCc1ccc(Cn2c(=O)n(Cc3ccc(C(=O)NCCCOC)cc3)c(=O)c3ccccc32)cc1	n	n	x	x	x
COCCn1nnnc1CN(Cc1cccnc1)Cc1cc2cc(OC)ccc2[nH]c1=O	n	n	43.0	n	n
COc1ccc(/C=C2\CC3(OC(=O)c4cccc(F)c4)CCCN2C3)cc1 (configuration not stated)	n	n	x	x	x
COCCN(C(=O)COC(=O)c1cc2ccccc2cc1OC)c1c(N)n(Cc2ccccc2)c(=O)[nH]c1=O	n	n	52	n	+
O=C(CSc1cccc2cccnc12)N/N=C/c1cccc(O)c1	n	n	43	n	n
N/C(=N\N=Cc1ccc2c(c1)OCO2)NN=Cc1ccc2c(c1)OCO2	n	n	41	n	x
C=CCn1c(NS(=O)(=O)c2ccccc2)c(S(=O)(=O)c2ccc(C)cc2)c2nc3ccccc3nc21	n	n	n	n	x
COc1c(Cl)cccc1-c1cn2ccc(C)cc2n1	n	n	44	n	n
SMILES	GC-B act	NPR1 activator	Neddylation inh	NadD block	Neddyl conf
O=C1NC(c2cccs2)Nc2sc3c(c21)CCCC3 (configuration not stated)	n	n	43.6	n	n
COCCn1c(SCC(=O)Nc2ccc3c(c2)OCCO3)nnc1-c1c[nH]c2ccccc12	n	n	n	n	x
C[C@H](NC(=O)c1nc[nH]c1C(=O)N1CCN(c2ccccc2)CC1)C(=O)OCc1ccccc1	n	n	n	n	x
CCC(=O)OCCCN1C(=O)CCC12CCC(C)CC2 (configuration not stated)	n	n	x	x	x
Cc1nc(-c2cccc3ccccc23)ccc1C(=O)O	n	n	42.7	n	n
COc1cc2[nH]c3c(c2cc1OC)CCN1CCCC[C@@H]31	n	n	48.5	n	n
C=CCN(CC#Cc1ccccn1)Cc1ccc(OC)cc1OC	n	n	x	x	x
COC(=O)c1sc(N2C(=O)C(O)=C(C(=O)c3ccc(C)o3)C2c2ccc([N+](=O)[O-])cc2)nc1C (configuration not stated)	n	n	n	n	x
FC(F)C(F)(F)Oc1cccc(Nc2nccn3c(-c4cccc5ccccc45)cnc23)c1	n	n	47.0	n	n
O=[N+]([O-])c1ccccc1/C=N/n1c(-c2cccnc2)n[nH]c1=S	n	n	n	n	x
COc1cc2oc(-c3ccc(O)cc3)cc(=O)c2c(OC)c1O	n	n	40	n	n
Cc1cc(=O)oc2cc(OCC(=O)NC3(C#N)CCCCC3)c(Cl)cc12	n	n	40	n	n
CC(C)(C)NC(=O)C(c1ccncc1)n1c(=O)c(-c2ccco2)nc2ccccc21 (configuration not stated)	n	n	40	x	x
CCCC[C@H]1C2CC(OC(=O)NCCCc3ccccc3)C(C2)[C@H]2CCCCN21 (some centres not stated)	n	n	x	x	x
CC(C)C[C@@H](CSc1ccccc1)N1CCN(CCc2ccccc2)CCC1=O	n	n	29	n	n
COC(=O)C1=C(C)N(Cc2ccccc2C(F)(F)F)C(=NCc2cccc(C(F)(F)F)c2)NC1c1ccc(F)cc1 (configuration not stated)	n	n	x	x	x
COC(=O)/C=c1/s/c(=C(\C#N)C(=O)NCc2ccco2)n(-c2ccccc2)c1=O	n	n	n	n	x
CC(C)(C)C1c2[nH]c3ccccc3c2CCN1Cc1cccc(OCCO)c1 (configuration not stated)	n	n	52	n	n
O=c1[nH]c(/C(Cl)=C/c2cccc(F)c2)nc2cc(C(F)(F)F)ccc12	n	n	40.7	n	n
c1ccc(Cn2c(-c3cncs3)nc3ccccc32)cc1	n	n	n	n	x
C=CCn1c(-c2ccc(OC)cc2)nc2ccccc21	n	n	n	n	x
O=C(Nc1ccc2c(c1)OCO2)c1cc(-c2ccc(O)cc2)on1	n	n	52	n	+
Cc1ccc(/C=C2/NC(=O)N(Cc3ccccc3)C2=O)o1	46.3	n	n	n	x
N[C@@H](Cc1cc(I)c(Oc2ccc(O)c(I)c2)c(I)c1)C(=O)O	n	n	n	58.3!	x
CCCC[n+]1ccn(-c2nc3ccccc3nc2[N-]S(=O)(=O)c2ccccc2)c1	n	n	n	n	x
SMILES	GC-B act	NPR1 activator	Neddylation inh	NadD block	Neddyl conf
Cc1ccc(NS(=O)(=O)c2cccs2)nc1	n	n	41	n	n
COc1ccc2oc(C(=O)OCC(=O)N(Cc3ccccc3)C(C)C)c(C)c2c1	n	n	44	n	n
CCOc1cc(/C=C2\C(=O)ON=C2C)ccc1OCc1ccccc1	46	n	n	n	x
Cc1nn(C)cc1CN(C)C(=O)c1cc2nc(-c3ccco3)cc(C(F)(F)F)n2n1	n	n	43	n	+
CCN(CC)C(=O)c1ccc2nc3ccccc3nc2c1	n	n	n	n	x
O=C(CC1(O)C(=O)Nc2ccccc21)c1ccc(-n2cccc2)cc1 (configuration not stated)	n	n	n	n	x
COc1ccc(CCNC(=O)COC(=O)/C=C/c2ccc(OC)cc2OC)cc1	n	n	n	n	x
Oc1ccc(-c2nc3ncccn3c2Nc2ccc3c(c2)OCO3)cc1	n	n	n	n	x
C#CCNC(=O)C[C@H]1C[C@@]2(C(=O)OC)C(=C[C@H](C3CCCC3)O[C@@H]2C)N(CCc2ccc(OC)c(OC)c2)C1=O	n	n	x	x	x
COc1cccc(/C=C2/Sc3ccc(C(=O)NCCN4CCCC4)cc3NC2=O)c1	n	n	n	n	x
O=c1[nH]c2cc3c(cc2cc1CN(Cc1ccc2c(c1)OCO2)Cc1nnnn1CC1CCCO1)OCO3 (configuration not stated)	n	n	38.9	n	n
CCC(C)NC(=O)c1ccc2nc(-c3ccc(OC)c(OC)c3)c(-c3ccc(OC)c(OC)c3)nc2c1 (configuration not stated)	n	n	n	n	x
COc1ccc(-n2c(N)c(C(=O)NCc3ccco3)c3nc4ccccc4nc32)cc1	n	n	x	n	x
